From PubChem
Most compounds without a hit are left out; they make up all but 0.43% or so of the library.
GAA inh: qHTS Assay for Inhibitors of Human alpha-Glucosidase as a Potential Chaperone Treatment of Pompe Disease; Lysosomal alpha-glucosidase (Homo sapiens), P10253; purified human GAA, 4-MU-alpha-glucoside fluorescence; Potency, µM (top dose mostly 76.9 µM), for inactives: at the top dose activity change, negative = inhibition, usual class: inhibitors; 0.005% of 200,000 active; AID 1466, 2008;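 further: potency means the concentration at half of the fitted maximal effect; plate controls were uninhibited enzyme wells for no effect and no-enzyme background for full effect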
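AC50 values come from Hill fits of compound titrations (up to 77 uM) against 4 nM human enzyme. Substrate 4-methylumbelliferyl-alpha-D-pyranoside at 400 uM, pH 5.0 citrate buffer, 20 min room temperature; fluorescence Ex 365/Em 440 after alkaline stop.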
aGlu spleen mod: qHTS Assay for Inhibitors and Activators of Human alpha-Glucosidase From Spleen Homogenate. Lysosomal alpha-glucosidase (Homo sapiens), P10253. human spleen homogenate, 4-MU-alpha-glucoside fluorescence. Potency, µM (titrated, usually from 79.9 µM), without a hit: top-dose activity change, negative = inhibition, usual class: inhibitors. 0.006% of 240,000 active;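 further: potency means the concentration at half of the fitted maximal effect; 0% = enzyme with vehicle and -100% = no enzyme basal signal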
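Human spleen homogenate (1 ug) incubated with compounds and 1 mM 4-methylumbelliferyl-alpha-D-glucopyranoside in pH 5.0 citrate/phosphate buffer, 37 C, 40 min. Stopped at pH 10; 4-MU fluorescence (Ex 365/Em 440 nm); AC50 by Hill fit.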
GLA spleen mod: qHTS Assay for Inhibitors and Activators of Human alpha-Galactosidase From Spleen Homogenate; Alpha-galactosidase A (Homo sapiens), P06280; human spleen homogenate, 4MU-alpha-Gal fluorescence, 40 min; Potency, µM (top dose mostly 80 µM), for inactives: top-dose activity change, negative = inhibition, most hits filed as inhibitors; 0.008% of 240,000 active; AID 2107, 2009;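 further: potency means the concentration at half of the fitted maximal effect; 0% = enzyme with vehicle and -100% = no enzyme basal signal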
Target sequence (P06280 32-429 limits assumed): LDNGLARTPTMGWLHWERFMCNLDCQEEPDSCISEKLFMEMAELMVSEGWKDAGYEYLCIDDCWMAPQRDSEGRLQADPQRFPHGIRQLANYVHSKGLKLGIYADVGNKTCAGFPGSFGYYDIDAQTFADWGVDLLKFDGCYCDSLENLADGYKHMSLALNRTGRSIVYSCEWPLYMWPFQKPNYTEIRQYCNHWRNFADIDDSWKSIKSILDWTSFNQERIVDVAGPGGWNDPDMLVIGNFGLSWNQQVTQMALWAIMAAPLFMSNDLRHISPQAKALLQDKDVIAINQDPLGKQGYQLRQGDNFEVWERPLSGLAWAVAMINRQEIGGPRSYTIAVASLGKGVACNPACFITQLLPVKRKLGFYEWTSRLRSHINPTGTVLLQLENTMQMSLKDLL
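Fluorogenic readout (Ex 365/Em 440 nm) of 4-methylumbelliferone released from 1 mM 4-MU-alpha-galactoside by spleen homogenate, 40 min at 37C, pH 5.0. Data normalized to no-enzyme and enzyme controls; Hill-equation AC50 from compound titrations.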
GLA inh pH 4.5: qHTS Assay for Inhibitors of Human alpha-Galactosidase at pH 4.5 | activity change, negative = inhibition, % at 105 µM | purified enzyme, 4-MU-alpha-Gal fluorescence, pH 4.5 | AID 1467, 2008 | 230,000 tested, under 10 active;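 further: 0% = full activity with enzyme and -100% = basal without enzyme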
Target sequence (P06280 whole entry, looked up): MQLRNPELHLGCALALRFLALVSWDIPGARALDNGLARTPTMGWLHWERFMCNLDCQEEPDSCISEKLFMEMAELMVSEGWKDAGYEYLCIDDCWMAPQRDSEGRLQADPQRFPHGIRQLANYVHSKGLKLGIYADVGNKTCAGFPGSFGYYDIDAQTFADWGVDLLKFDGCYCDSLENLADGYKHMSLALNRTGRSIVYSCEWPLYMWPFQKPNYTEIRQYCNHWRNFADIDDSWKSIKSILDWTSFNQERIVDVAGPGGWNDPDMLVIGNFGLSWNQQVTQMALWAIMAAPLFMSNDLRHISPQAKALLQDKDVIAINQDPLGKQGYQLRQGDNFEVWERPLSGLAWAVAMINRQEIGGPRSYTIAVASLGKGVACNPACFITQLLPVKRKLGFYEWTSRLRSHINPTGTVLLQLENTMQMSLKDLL
N370S GC: qHTS Assay for Inhibitors and Activators of N370S glucocerebrosidase as a Potential Chaperone Treatment of Gaucher Disease; 0.092% of 330,000 active; N370S GC spleen homogenate, 4MU-glucoside fluorescence; Potency, µM (doses to about 59.4 µM), inactives show top-dose activity change, negative = inhibition, actives largely listed as inhibitors; Lysosomal acid glucosylceramidase (Homo sapiens), P04062;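 further: potency means the concentration at half of the fitted maximal effect; 0% = full enzyme activity and -100% = no enzyme basal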
GAA glycogen: qHTS Assay for Inhibitors and Activators of Human alpha-Glucosidase Cleavage of Glycogen; recombinant GAA, glycogen substrate, Amplex Red glucose oxidase fluorescence; Potency, µM (highest dose often 76.4 µM), without a hit: at the top dose activity change, negative = inhibition, usual class: inhibitors; 0.38% of 300,000 active; AID 2100, 2009;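 further: potency means the concentration at half of the fitted maximal effect; 0% = full enzyme reaction and -100% = no-enzyme basal signal; the screen sought inhibitors and activators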
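qHTS, 1536-well; enzyme 4 nM final; cpd up to 77 uM; substrate bovine liver glycogen 30 ug; 50 mM citrate/phosphate pH 5.0, 0.01% Tween-20; 37 C, 40 min; Amplex Red detection 45 min RT; Hill fit → AC50.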
* = called active by the depositor; ? = inconclusive; . = no result given; [ ] = remark or other dose. The call rests on the fitted dose curve; in most records, active means well fitted curve in the direction sought with a large enough effect; inconclusive means small, poorly fitted or top-dose-only effect, or another doubt; inactive means no such curve, though single readings can be large; an effect the other way counts as inactive or inconclusive.

SMILES | GAA inh | aGlu spleen mod | GLA spleen mod | GLA inh pH 4.5 | N370S GC | GAA glycogen
O=C(NNc1nc2c(F)cccc2s1)C1COc2ccccc2O1 (centres undefined) | -16.7% | -2.3% | -8.6% | 4.5 | 3.6% | 4.43µM*
CC(C)c1ccc(NC(=S)Nc2cccc3ccccc23)cc1 | . | . | . | . | -12.6% | 39.8µM*
Cc1cc(NC(=O)c2c(F)cccc2Cl)no1 | -3.9% | -6.4% | 0.0% | 4.0 | 12.0% | 4.3%
Cc1cccc(-c2nc(CSCC(=O)N3CCN(c4ccccc4)CC3)c(C)o2)c1 | . | . | . | . | . | 13.3%[76.3 µM]
CCOC(=O)N1CCN(c2ccc(O)cc2)CC1 | -6.4% | -0.1% | 0.0% | 4.8 | 11.2% | 25.1µM*
COc1cccc(-c2nc(NCc3ccc(OC)cc3OC)c3ccccc3n2)c1 | . | 11.3% | 1.1% | . | ? | .
CC[C@H](C)[C@H](NC(=O)CNC(=O)[C@H](CC(C)C)NC(=O)[C@H](CC(C)C)NC(=O)[C@H](CCC(N)=O)NC(=O)[C@H](CCC(N)=O)NC(=O)[C@H](CC(=O)O)NC(=O)[C@H](CCCCN)NC(=O)[C@H](CC(C)C)NC(=O)[C@H](Cc1ccc(O)cc1)NC(=O)[C@H](CCCNC(=N)N)NC(=O)[C@H](CCC(=O)O)NC(=O)[C@@H](NC(=O)[C@H](C)NC(=O)[C@H](CC(C)C)NC(=O)[C@@H](NC(=O)[C@@H](N)CCCNC(=N)N)[C@@H](C)CC)C(C)C)C(=O)N[C@@H](Cc1c[nH]c2ccccc12)C(=O)NCC(=O)N[C@@H](CS)C(=O)N[C@@H](CO)C(=O)O | . | 5.6% | 1.9% | . | 0.4% | .
Cc1[nH]c2ccccc2c1/C=N/Nc1ccccc1[N+](=O)[O-] | -3.0% | 1.9% | 10.1% | 1.7 | 9.5% | 6.31µM*
CCN1C(=O)[C@H]2[C@@H]3[C@H](O)[C@H](O)CC(=O)[C@H]3CC[C@H]2C1=O | . | 3.5%[17.4 µM] | 0.1%[17.5 µM] | . | 9.3%[12.8 µM] | .
CC(=O)Nc1ccc(S(=O)(=O)NNC(=O)C(=O)NNc2ccccn2)cc1 | 1.6% | -6.6% | -7.3% | -6.0 | 2.7% | ?
COc1cc(-c2cn[nH]c2N)cc(OC)c1OC | ? | ? | 6.6% | -5.8 | -11.9% | 11.1µM*
O=C(c1ccccc1)N1CCN(c2ccc(NCc3ccc4c(c3)OCO4)cc2)CC1 | -3.6% | -1.0% | -2.3% | -2.5 | -1.8% | 28.2µM*
O=C(NC(=S)NNC(=O)c1cccs1)c1ccco1 | -6.0% | -18.1% | -15.5% | -5.6 | 1.6% | 28.2µM*
CCOc1ccc(Nc2nnc(-n3nc(C)cc3C)c3ccccc23)cc1 | . | . | . | . | . | -6.1%[76.3 µM]
O=C(O)c1ccc(-c2c3nc(c(-c4ccc(C(=O)O)cc4)c4ccc([n-]4)c(-c4ccc(C(=O)O)cc4)c4nc(c(-c5ccc(C(=O)O)cc5)c5ccc2[n-]5)C=C4)C=C3)cc1.[Mn+3] | . | -3.1% | -2.9% | . | -6.0% | .
CC(/C=C/C=C(C)/C=C/C(=O)O)=C\C=C\C=C(C)\C=C\C=C(C)\C=C\C(=O)O | . | -7.6% | -9.7% | . | -7.3% | .
COc1cc(/C=N/Nc2ccc(C(=O)O)cc2)ccc1O | -9.6% | -4.1% | -1.4% | -11.8[21.1 µM] | -20.1% | 5.62µM*
COc1ccc(N2CCN(C(=O)CSc3nnc(-c4cc5ccccc5cc4O)n3C)CC2)cc1 | 0.8% | 6.5% | -0.9% | 4.0 | 8.0% | -14.3%
CC[C@@H](C)[C@@H](CO[C@@H](Cc1ccccc1)C(=O)N[C@@H](CCS(C)(=O)=O)C(=O)OC(C)C)NC[C@@H](N)CS | . | 0.6% | -14.2% | . | -3.6% | .
CCC(=Nc1ccccc1O)C1=C(O)CC(c2ccccc2)CC1=O (centres undefined) | . | -4.0% | -3.3% | 1.3 | -21.1% | 12.6µM*
COc1c(F)c(F)c(C(=O)Nc2ccc(N3CCN(C(C)=O)CC3)c(Cl)c2)c(F)c1F | -2.9% | -1.0% | 1.5% | -0.7 | 11.2µM* | -0.7%
O=C(CCCn1c(SCC(=O)c2ccc(O)c(O)c2)nc2ccccc2c1=O)NCC1CCCO1 (centres undefined) | 10.5% | -2.6% | 1.0% | 1.0 | 3.1% | 5.58µM*
O=Nc1c(O)[nH]c2c(Cl)c(Cl)ccc12 | . | 3.5% | 11.9% | . | -1.9% | .
CCS(=O)(=O)Nc1c(C(=O)O)[nH]c2ccccc12 | -7.1% | -2.3% | -3.4% | 0.2 | -7.7% | 5.01µM*
COc1ccc2[nH]cc(CCNc3ccnc(-c4ccccc4C)n3)c2c1 | . | -20.9% | 31.6µM* | . | 14.1µM* | .
SMILES | GAA inh | aGlu spleen mod | GLA spleen mod | GLA inh pH 4.5 | N370S GC | GAA glycogen
[O-][n+]1onc2c1CCC1N(O)C(c3ccccc3)CC21O (centres undefined) | 0.7% | -2.0% | -9.4% | -6.1 | 0.5% | 28µM*
COc1cc(/C=N/NC(=O)NC2CCCCC2)cc(OC)c1O | . | -0.9% | -4.0% | -10.0 | 7.1% | -9.0%
COc1ccc(-c2noc(CN(C(=O)c3ccc(C)cc3C)C(C)C)n2)cc1 | . | . | . | . | . | -7.4%[76.3 µM]
NC1(C(=O)O)CCc2cc(P(=O)(O)O)ccc21 (centres undefined) | . | 12.6% | 19.3% | . | 7.8% | .
CCCc1ccc(C(=O)NNc2cccc(C)c2)cc1 | . | -4.1% | 1.6% | -13.8 | 26.4% | 15.8µM*
CCC(C)(C)n1nnnc1C(c1ccc2ncccc2c1)N1CCN(c2ccc(O)cc2)CC1 (centres undefined) | . | 2.8% | -0.2% | 1.1 | ? | 1.41µM*
CN=c1scc(-c2cccs2)n1/N=C/c1ccc(O)c(O)c1O | ? | 3.4% | -6.0% | -8.4 | -7.8% | ?
CCC(=Nc1ccccc1OC)C1=C(O)CC(c2ccccc2)CC1=O (centres undefined) | 2.4% | 1.2% | -3.3% | -12.7 | -4.6% | -1.0%
Cc1ccc(C)c(-c2nn(-c3cc(N4CCN(CCO)CC4)ccc3[N+](=O)[O-])c(=O)c3ccccc23)c1 | 6.8% | -2.4% | 0.9% | -4.2 | 15.8µM* | -3.3%
COc1ccc2c(CNCc3ccco3)c(C(=O)O)n(Cc3ccc(F)cc3Cl)c2c1 | . | . | . | . | . | 7.8%[76.3 µM]
CCOC(=O)c1[nH]c2ccc(OC)cc2c1NS(=O)(=O)c1ccc(Cl)s1 | 1.0% | 8.2% | 3.4% | 1.3 | -0.8% | 6.3%
CCCCn1c(SCC(=O)c2ccc(O)c(O)c2)nc2ccsc2c1=O | -5.9% | 2.2% | -2.0% | 2.1 | -13.9% | 28.2µM*
CC(=O)O[C@@H]1C(CO[Si](C)(C)C(C)(C)C)=C(Br)C(=O)[C@@H]2O[C@]12C | . | 9.4% | 1.5% | -0.6 | -5.7% | .
c1ccc(CCn2nnnc2C(c2cccnc2)N2CCN(c3ccccc3)CC2)cc1 (centres undefined) | -4.1% | -3.9% | 4.6% | 6.2 | -5.0% | 3.0%
CN=c1scc(C)n1/N=C/c1ccc(O)c(O)c1O | -13.6% | -14.3% | -6.9% | -5.7 | . | 11.2µM*
CCCc1ccc2oc(C(=O)NCCN3CCCC(C(N)=O)C3)c(C)c2c1 (centres undefined) | . | . | . | . | -12.3% | -1.3%[76.3 µM]
CC(C)(C)c1cc(CNC2CS(=O)(=O)C[C@@H]2O)cc(C(C)(C)C)c1O (some centres undefined) | 6.5% | 4.2% | 10.0% | -0.1 | ? | 15.7µM*
Cc1ccc(S(=O)(=O)NNC(=O)C(=O)NNc2ccccn2)cc1 | 0.4% | -7.7% | -1.2% | 5.8 | 4.7% | 3.52µM*
